# Results from PubChem BioAssay AID1117361 (Southern Research Institute, 2015).
# About 900 (25%) of roughly 3,600 compounds were called active. The rule behind the calls is not given here. Only a sample is shown. Measured potencies and affinities stand elsewhere.
# Target: Protein Tat (Human immunodeficiency virus type 1 group M subtype B (isolate HXB2)) (UniProt P04608)
# Test: inhibitors of Tat binding to TAR RNA, dose response, counter-screen for Vif-APOBEC3G degradation inhibitor project, biochemical, fluorescence polarization, FAM-labeled TAR RNA (AID 1117361)
# Conditions: outcome: dose series up to 100 µM unless noted; series mostly up to 100 µM; inhibition: at the top concentration
SMILES,outcome,inhibition
CC(NC(=O)C(NS(=O)(=O)c1cccs1)C(C)C)c1ccc(S(N)(=O)=O)cc1 (configuration not stated),inactive,–
Cc1cc(C)cc(NCCC#N)c1,inactive,–
CCOC(=O)CC1Sc2ccccc2NC1=O (configuration not stated),inactive,–
Cc1cc(C)n(Cc2ccc(NC(=O)c3nn(C)cc3[N+](=O)[O-])cc2)n1,inactive,–
Cc1ccc2[nH]c(=O)c(CN(Cc3cccnc3)C(=O)c3ccncc3)cc2c1,inactive,–
COC(=O)Nc1sc2nc(C)cc(C)c2c1-n1cccc1,–,8.78% (inactive)
O=C(COc1ccc([N+](=O)[O-])cc1)NC(C(=O)O)C(O)c1cccc([N+](=O)[O-])c1 (configuration not stated),–,12.4% (inactive)
CCn1c(COc2ccc(=O)n(-c3ccccc3)n2)nnc1SCc1ccc(C)cc1,inactive,–
CCc1ccc(NC(=O)C(C)Oc2nnc(-c3cccs3)c(-c3cccs3)n2)cc1 (configuration not stated),–,2.7% (inactive)
Cc1ccccc1SCc1noc(C(=O)NC(C)C)c1C(=O)O,–,6.08% (inactive)
CN(Cc1cccs1)C(=O)Cn1cnc2ccccc2c1=O,inactive,–
COc1ccc([N+](=O)[O-])cc1CSc1nnc(NC(C)=O)s1,–,9.9% (inactive)
COCCSc1nnc(NC(=O)Cc2ccccc2OC)s1,–,8.11% (inactive)
Oc1ccc(/C=C/c2cnccn2)cc1,inactive,–
Cc1ccc(C)c(S(=O)(=O)Nc2ccc3scnc3c2)c1,–,1.36% (inactive)
O=C(Nc1nncs1)c1c(F)c(F)c(F)c(F)c1F,–,19.1% (inactive)

SMILES,outcome,inhibition
O=C(CN(C1CCCCC1)S(=O)(=O)c1ccccc1)N1CCCC1,–,5.41% (inactive)
Cc1nc2ccccn2c1/C(O)=C1\C(=O)C(=O)N(CCCn2ccnc2)C1c1ccncc1 (configuration not stated),–,18.9% (inactive)
CCN(CC)CCCN1CC(O)=C(c2nc3ccccc3s2)C1=N,–,5.41% (inactive)
Cc1cc(Nc2ccc(C)c(C)c2)n2nc(C)nc2n1,–,2.03% (inactive)
O=S(=O)(Nc1ccc(N2CCOCC2)cc1)c1ccccc1,inactive,–
Cc1cc(C(=O)N2CCOCC2)n(-c2ccccc2)n1,–,4.73% (inactive)
Cc1nn(-c2c(Cl)cc(Cl)cc2Cl)c(=O)c2ccccc12,–,8.35% (inactive)
CC(Sc1nnnn1-c1ccccc1)C(=O)Nc1ccc(Cl)cn1 (configuration not stated),inactive,–
O=C(CN1C(=O)C2CC=CCC2C1=O)OCCN1C(=O)c2ccccc2C1=O (configuration not stated),inactive [at 50 µM],–
Cc1ccc(CCNC(=O)C2CCC(=O)N2C2CCCC2)cc1 (configuration not stated),–,1.36% (inactive)
Cc1c(NS(=O)(=O)c2cccc(C(=O)NCc3ccncc3)c2)c(=O)n(-c2ccccc2)n1C,–,0.68% (inactive)
O=S(=O)(NCc1ccccc1Cl)c1cnc[nH]1,–,2.73% (inactive)
CNC(=S)N(Cc1ccc(OC)cc1)C1CC(=O)N(c2ccc(Cl)cc2)C1=O (configuration not stated),–,10.8% (inactive)
CCN1CCN(Cc2ccc(NC(=O)Nc3ccccc3)cc2)CC1,inactive,–
CCCC(=O)NNC(=O)Nc1ccccc1,–,10.3% (inactive)
COc1ccc2cc(C(=O)Nc3ccc(O)cc3)sc(=O)c2c1OC,–,25.6% (inactive)
